Compounds with a hit are over-represented: about 3.4% of the library has one in this group of screens.
GPR151 activ: activators of human GPR151, primary screen, cell-based, PathHunter beta-arrestin, luminescence | G-protein coupled receptor 151 (Homo sapiens), Q8TDV0 | 1% of 650,000 active | PathHunter beta-arrestin GPR151 cells | activation, % at 11.2 µM; in the data active means activation above about 4.9%
FBW7 activator: FBW7 E3 ligase activators, primary screen, biochemical, AlphaScreen, human | F-box/WD repeat-containing protein 7 (Homo sapiens), Q969H0 | AlphaScreen FBW7–phospho-cyclin E peptide binding, activator screen | normalized activity (activation), % at 26.1 µM | 0.13% of 650,000 active; in the data active means normalized activity above about 1.9%;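 further: purified mutant Fbw7 with reduced substrate affinity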
MITF inh: MITF inhibitors, primary screen, biochemical, AlphaScreen, human; 0.91% of 650,000 active; inhibition, % at 2.6 µM; AlphaScreen MITF homodimerization, bead proximity signal; Microphthalmia-associated transcription factor (Homo sapiens), O75030; AID 1259374, 2018; in the data active means inhibition above about 50%
TEAD-YAP inh: TEAD-YAP interaction inhibition, primary screen, TEAD-YAP interaction inhibitor project, luminescence, HEK-TIYL cells; TEAD-Gal4/YAP UAS-luciferase luminescence; inhibition, % at 9.12 µM; 1.4% of 640,000 active; AID 1259422, 2018; in the data active means inhibition above about 32%
GPR151 conf act: GPR151 activators, triplicate retest, confirmation, cell-based, PathHunter beta-arrestin, luminescence; shares compounds with GPR151 activ; AID 1508609, 2020; GPR151 PathHunter beta-arrestin cells, 90 min; % of EA-reagent control over plate median; activation, % at 11.2 µM; 6,700 tested, under 10 active;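 active means mean percent activation across replicates above the confirmation screen cutoff of 4.91%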
GPR119 counter: GPR119 activators in beta-arrestin cells, counter-screen for GPR151 activator project, cell-based, PathHunter beta-arrestin, luminescence, triplicate. shares compounds with GPR151 activ. 90 min; 0 = compound-well median, 100 = enzyme-acceptor control. activation, % at 11.2 µM. 0.3% of 6,700 active;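 active means mean percent activation in the counterscreen above 29.09%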;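 further: counterscreen on off-target GPR119 to flag nonselective hits from the GPR151 activator screen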
Target sequence (Q8TDV5 whole entry, looked up): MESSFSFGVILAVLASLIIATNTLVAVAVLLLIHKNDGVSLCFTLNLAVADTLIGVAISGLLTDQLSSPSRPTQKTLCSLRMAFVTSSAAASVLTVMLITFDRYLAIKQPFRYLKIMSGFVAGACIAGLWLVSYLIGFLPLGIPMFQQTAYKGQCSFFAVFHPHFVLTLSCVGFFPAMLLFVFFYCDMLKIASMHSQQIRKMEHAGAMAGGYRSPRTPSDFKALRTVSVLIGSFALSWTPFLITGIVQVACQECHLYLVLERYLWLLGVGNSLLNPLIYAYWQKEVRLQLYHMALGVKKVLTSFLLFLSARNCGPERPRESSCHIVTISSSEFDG
Of the large screens only hits and unclear results are named; the others gave an inactive call (follow-up assays come after a bar, where shown); ! = a repeat was not active.

Cc1ccc(C(=O)Nc2ccc3oc(-c4ccncc4)nc3c2)cc1C	GPR151 activ 4.9 | GPR151 conf act inactive | GPR119 counter inactive
C/C(=N/NC(N)=O)c1cc(C(C)(C)C)cc2c1CCC2(C)C	none
COC(=O)c1cc2sc(C)cc2n1Cc1cc(=O)n2ccccc2n1	GPR151 activ 9.1 | GPR151 conf act inactive | GPR119 counter inactive
Cc1cccc(NC(=O)C(c2ccc(Cl)cc2Cl)N2CCC2=O)c1 (stereo unspecified)	GPR151 activ 7.8 | GPR151 conf act inactive | GPR119 counter inactive
Cc1ncoc1C(=O)N1CCCC(CNC(=O)c2ccc(-c3ccccc3)cc2)C1 (stereo unspecified)	none
CCOC(=O)/C(=C/c1cc2ccccc2n1C(C)=O)[N+](=O)[O-]	none
Cc1cc(Cl)ccc1OCC(=O)Nc1ncccn1	none
Cc1nn(C)c(C)c1-c1nc2c(NCc3cccnc3)ncnc2n1C(C)C	GPR151 activ 7.1 | GPR151 conf act inactive | GPR119 counter inactive
CCOc1ccc(NC(=O)NCCN2CCN(c3ccccc3)CC2)cc1	none
Cn1c(=O)c2c(nc(NCCO)n2Cc2cccc(Br)c2)n(C)c1=O	none
CC(C)(C)CN1CCCC(CNS(=O)(=O)c2cccc3cccnc23)C1 (stereo unspecified)	GPR151 activ 6.4 | GPR151 conf act inactive | GPR119 counter inactive
COC(=O)c1ccccc1NC(=O)CN(c1ccc(OC)cc1OC)S(C)(=O)=O	GPR151 activ 9.5 | GPR151 conf act inactive | GPR119 counter inactive
Cc1cc(NC(=O)CN2CCN(C(c3ccccc3)c3ccccc3)CC2)no1	none
CCc1c(C)nc2cc(-c3ccc(OC)c(OC)c3)nn2c1NCCO	none
CN(Cc1ccccc1)S(=O)(=O)c1ccc2[nH]c(=O)c(=O)[nH]c2c1	GPR151 activ 5.2 | GPR151 conf act inactive | GPR119 counter inactive
O=C(CCCCCNS(=O)(=O)c1ccc(Br)cc1)NCc1ccccc1	none
C/C(=N/NC(=O)COc1cccc(Cl)c1)c1cccc([N+](=O)[O-])c1	GPR151 activ 6.6 | GPR151 conf act inactive | GPR119 counter inactive
O=C(O)c1ccccc1NC1SC(=O)N(c2ccccc2)C1=O (stereo unspecified)	none
COc1ccc(-c2nnc(N)o2)cc1OC	none
O=C(CCCOc1ccccc1)Nc1ccccc1C(=O)N1CCOCC1	GPR151 activ 9.4 | GPR151 conf act inactive | GPR119 counter inactive
CCOc1cc(C(=O)OCc2c(C)noc2C)cc(Br)c1OC	none
CCc1ccc(NC(=O)CSc2nc3ncccc3[nH]2)cc1	GPR151 activ 6.5 | GPR151 conf act inactive | GPR119 counter inactive
CCOC(=O)c1sc2ncn(CC(C)=O)c(=O)c2c1C	none
Cc1ccc(N(CC(=O)NCCC2=CCCCC2)S(C)(=O)=O)cc1Cl	GPR151 activ 15.4 | GPR151 conf act inactive | GPR119 counter inactive
COc1ccc2c(c1)c(C(=O)O)c(C)n2CCc1ccc(OC)c(OC)c1	GPR151 activ 5.6 | GPR151 conf act inactive | GPR119 counter inactive
COc1ccccc1N1CCN(C(=O)CSCc2ccc(C)cc2)CC1	none
O=C(COc1ccccc1)n1nc(NCc2ccccc2)nc1NCc1ccccc1	GPR151 activ 8.8 | GPR151 conf act inactive | GPR119 counter inactive
Cc1cc(I)ccc1NC(=O)Cc1ccccc1	GPR151 activ 6.1 | GPR151 conf act inactive | GPR119 counter inactive
O=C(c1cccc(Cl)c1)N1CCN(C2CCN(Cc3ccccc3)CC2)CC1	none
O=[N+]([O-])c1ccccc1-c1nc2ccccc2[nH]1	none
Cc1ccc(C)c(N2C(=O)/C(=C/c3ccc(Cl)cc3)C=C2c2ccccc2)c1	none
Cc1cc(N2CCN(C(=O)c3ccc(Cl)cc3Cl)CC2)c(F)cc1[N+](=O)[O-]	GPR151 activ 6.8 | GPR151 conf act inactive | GPR119 counter inactive
Cc1ccc2c(c1)CN(CC(=O)NCc1cc(-c3ccccc3)n[nH]1)CC(C)O2 (stereo unspecified)	GPR151 activ 5.2 | GPR151 conf act inactive | GPR119 counter inactive
O=S(=O)(c1cccc(Cl)c1)N1CCNCC1	none
Cc1ncn(-c2ccc(Nc3cc(-c4cccc(N5CCOCC5)c4)ccn3)cc2)n1	none
Cc1cc(C)cc(NC(=O)CC2CC3CCC2C3)c1 (stereo unspecified)	GPR151 activ 8.7 | GPR151 conf act inactive | GPR119 counter inactive
COc1ccc(-c2nc(NCc3ccccc3)c3ncn(-c4ccccc4)c3n2)cn1	none
Clc1cc(NCCN2CCOCC2)ncn1	GPR151 activ 5.7! | GPR151 conf act inactive | GPR119 counter inactive
COc1ccc(-n2nc(C(=O)NCC(=O)NCCCN3CCN(c4cccc(Cl)c4)CC3)c3ccccc3c2=O)cc1OC	GPR151 activ 4.9 | GPR151 conf act inactive | GPR119 counter inactive
O=C(CCC(=O)Nc1ccc(I)cc1)N/N=C/c1ccc(F)cc1	GPR151 activ 6.6 | GPR151 conf act inactive | GPR119 counter inactive
C=CCN(c1ccccc1)S(=O)(=O)c1ccc(F)c(C(=O)Nc2c(CC)cccc2CC)c1	none
CC(C)NC(=O)CN(Cc1ccccc1)S(=O)(=O)c1ccc(Br)cc1	none
COC(=O)c1ccc(NC(=O)COc2ccc(C34CC5CC(CC(C5)C3)C4)cc2)cc1	GPR151 activ 5.3 | GPR151 conf act inactive | GPR119 counter inactive
Cc1ccc(N(CC(=O)O)C2SC(=O)NC2=O)cc1 (stereo unspecified)	GPR151 activ 5.7 | GPR151 conf act inactive | GPR119 counter inactive
COc1ccc(C(=O)N(C)c2ccccc2)cc1S(=O)(=O)N1CCCC1	GPR151 activ 5.2 | GPR151 conf act inactive | GPR119 counter inactive
O=C1ON=C(c2ccc(Cl)cc2)/C1=C/c1ccc(OCc2ccc(F)cc2)cc1	none
CCNC(=O)c1nn(CC2CC2)c2c1CN(Cc1ccc(OC)cc1)CC2	none

Source: PubChem BioAssay (The Scripps Research Institute Molecular Screening Center)
